Test [1] has as its target Paired box protein Pax-6 (Homo sapiens) (UniProt P26367). The test is described as follows: ATG_Pax6_CIS: Attagene CIS-FACTORIAL HepG2 Assay for human Paired Box 6 (PAX6) (AID 2282956). The settings on record: HepG2 CIS-FACTORIAL PAX6 reporter transcription, RNA readout; actives raise or lower the signal. In outline: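 DMSO-referenced bidirectional fits of reporter mRNA fluorescence; HepG2 with transient cis-promoter MRTUs, 24 h post-dose, RT-PCR plus capillary electrophoresis detection.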

Test [2] can be described thus: ATG_PXRE_CIS: Attagene CIS-FACTORIAL HepG2 Assay for human Pregnane X Receptor Element (PXRE) (AID 2282957). As to conditions: HepG2 Attagene CIS-FACTORIAL PXRE reporter, mRNA; actives raise or lower the signal. In outline:
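Bidirectional activity, baselined to DMSO, derived from reporter mRNA fluorescence (RT-PCR plus capillary electrophoresis) in HepG2 cells bearing cis-promoter reporter units, 24 h exposure.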

Test [3] in a line: ATG_PPRE_CIS: Attagene CIS-FACTORIAL HepG2 Assay for human Peroxisome Proliferator-activated Response Element (PPRE) (AID 2282958). As to conditions: HepG2 PPRE cis-element reporter, Attagene transcription factor profiling; actives raise or lower the signal. In outline:
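Read-out: fluorescent reporter mRNA fragments resolved by capillary electrophoresis after RT-PCR. HepG2 cells carried transiently transfected PPRE-driven cis reporter constructs and were dosed for 24 h; gain or loss of signal fitted relative to DMSO.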

Test [4] can be described thus: ATG_RORE_CIS: Attagene CIS-FACTORIAL HepG2 Assay for human RAR-related Orphan Receptor Element (RORE) (AID 2282959). The settings on record: HepG2 Attagene cis-factorial RORE reporter, mRNA; actives raise or lower the signal. Summed up: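 Readout: fluorescent reporter mRNA by RT-PCR plus capillary electrophoresis, 24 h after dosing transfected HepG2 cells. Endogenous transcription factor activity on a cis promoter element is measured. Gain or loss of signal fitted against DMSO.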

The nature of test [5]: ATG_Sox_CIS: Attagene CIS-FACTORIAL HepG2 Assay for human SRY-box transcription factor (SOX) (AID 2282960). As to conditions: HepG2 Attagene cis-factorial SOX reporter, mRNA; actives raise or lower the signal. Summed up:
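Read-out: fluorescent RT-PCR products of SOX1-linked reporter transcripts resolved by capillary electrophoresis, fitted bidirectionally against DMSO. Transiently transfected HepG2 cells, 24 h after chemical exposure, endogenous transcription factor activity.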

In test [6] the target is Transcription factor Sp1 (Homo sapiens) (UniProt P08047). The test is described as follows: ATG_Sp1_CIS: Attagene CIS-FACTORIAL HepG2 Assay for human Specificity Protein 1 (Sp1) (AID 2282961). As to conditions: HepG2 Sp1 cis-reporter transcription, actives raise or lower the signal. Summed up:
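Read-out: fluorescence of 6-FAM-labeled, HpaI-digested RT-PCR products separated by capillary electrophoresis. HepG2 cells carried transfected cis-element reporter units and were exposed to chemicals for 24 h; gain or loss of signal fitted relative to DMSO.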

A short description of test [7]: ATG_SREBP_CIS: Attagene CIS-FACTORIAL HepG2 Assay for human Sterol Regulatory Element Binding (SREBP) (AID 2282962). As to conditions: HepG2 Attagene cis-factorial SREBP reporter, mRNA; actives raise or lower the signal. Summed up:
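In this cis-format assay, HepG2 liver cells express reporters controlled by promoter elements responsive to native transcription factors. Exposure lasts 24 h; reporter mRNA fluorescence from capillary electrophoresis gives the signal, fitted bidirectionally against DMSO.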

Test [8] has as its target Signal transducer and activator of transcription 3 (Homo sapiens) (UniProt P40763). The test is described as follows: ATG_STAT3_CIS: Attagene CIS-FACTORIAL HepG2 Assay for human Signal Transducer and Activator of Transcription 3 (STAT3) (AID 2282963). The settings on record: HepG2, Attagene cis-factorial STAT3 reporter transcription; actives raise or lower the signal. Summed up:
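HepG2, MRTU-transfected, 24 h dosing. RNA → RT → PCR → FAM label → HpaI → CE. Bidirectional fit vs DMSO.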

Test [9] is described as follows: ATG_TA_CIS: Attagene CIS-FACTORIAL HepG2 Assay for human TA Basal Promoter (AID 2282964). The settings on record: HepG2 Attagene CIS-factorial TA basal promoter reporter; actives raise or lower the signal. In outline:
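HepG2 cells transiently transfected with multiplexed cis-promoter reporter units, dosed 24 h. Reporter mRNA measured by RT-PCR, 6-FAM labelling, HpaI digestion and capillary electrophoresis; bidirectional fit versus DMSO baseline, serving as background control.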

Test [10] in a line: ATG_TCF_b_cat_CIS: Attagene CIS-FACTORIAL HepG2 Assay for human T-Cell-Factor with beta-catenin (TCF/b-cat) (AID 2282965). The settings on record: HepG2 TCF/beta-catenin cis-reporter transcription, actives raise or lower the signal. Summed up: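 HepG2 cells transiently transfected with multiple cis-promoter-regulated reporter transcription units, so endogenous transcription factor activity is measured. Reporter mRNA read 24 hours after dosing by RT-PCR, fluorescent labelling and capillary electrophoresis; bidirectional fitting against DMSO.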

Test [11] is described as follows: ATG_TAL_CIS: Attagene CIS-FACTORIAL HepG2 Assay for human TAL Basal Promoter (AID 2282966).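 Also: background control endpoint measuring basal TAL promoter reporter mRNA not a specific factor.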 As to conditions: HepG2 Attagene cis-factorial TAL promoter reporter; actives raise or lower the signal. In outline:
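Human hepatoma HepG2 cells, transfected with promoter-regulated reporter units, were treated 24 h. Reporter transcript levels, measured through RT-PCR and capillary electrophoresis, were fitted for gain or loss relative to DMSO.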

Test [12] is described as follows: ATG_TGFb_CIS: Attagene CIS-FACTORIAL HepG2 Assay for human Transforming Growth Factor (TGF) (AID 2282967). As to conditions: HepG2 Attagene CIS TGFb reporter, mRNA transcription; actives raise or lower the signal. In outline: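 HepG2 cells transiently transfected with cis-promoter-driven multiplexed reporter units; 24 h compound exposure. Reporter mRNA measured by RT-PCR, 6-FAM labeling, HpaI digestion and capillary electrophoresis; bidirectional fit versus DMSO baseline.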

For test [13], the target named is Estrogen receptor (Homo sapiens) (UniProt P03372). The test is described as follows: ATG_ERa_TRANS: Attagene TRANS-FACTORIAL HepG2 Assay for human Estrogen Receptor alpha (ERa) (AID 2282970; active = hit-call score of the fitted dose curve at least 0.9, where 1 is the maximum). As to conditions: HepG2 Attagene TRANS ERa GAL4 reporter, mRNA. In outline:
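Signal derives from fluorescence of labelled reporter PCR fragments separated by capillary electrophoresis. HepG2 cells transiently carrying multiple GAL4-UAS reporter units were treated 24 hours, and induction above DMSO baseline was fitted as activity.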

Test [14] has as its target X-box-binding protein 1 (Homo sapiens) (UniProt P17861). The test is described as follows: ATG_Xbp1_CIS: Attagene CIS-FACTORIAL HepG2 Assay for human X-box Binding Protein 1 (XBP1) (AID 2282972). As to conditions: HepG2 XBP1 cis-element reporter, Attagene multiplex; actives raise or lower the signal. In outline:
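Changes in reporter transcript abundance, read by RT-PCR and capillary electrophoresis, reflect endogenous transcription factor activity. Transfected HepG2 cells received compound for 24 hours; DMSO defined baseline for bidirectional analysis.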

Test [15] can be described thus: ATG_M_19_TRANS: Attagene TRANS-FACTORIAL HepG2 Assay for M19 Transcription Factor (Internal Marker) (AID 2282974; active = hit-call score of the fitted dose curve at least 0.9, where 1 is the maximum). As to conditions: HepG2 Attagene TRANS-FACTORIAL M19 internal marker reporter. In outline: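 24 h chemical exposure of transiently transfected HepG2 (MRTU library). RNA → oligo(dT) RT → PCR → 6-FAM labelling → HpaI cut → CE fluorescence. Positive-direction fit vs DMSO baseline; background internal-marker readout.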

Test [16] in a line: ATG_VDRE_CIS: Attagene CIS-FACTORIAL HepG2 Assay for human Vitamin D Receptor Element (VDRE) (AID 2282968). The settings on record: HepG2 VDRE cis-reporter transcription, actives raise or lower the signal. Summed up:
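Steps: transfect HepG2 with multiple reporter transcription units; dose chemicals 24 h; isolate RNA; RT-PCR; label with 6-FAM primer extension; HpaI digest; capillary electrophoresis. Curves fitted both directions against DMSO.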

Test [17] is described as follows: ATG_GAL4_TRANS: Attagene TRANS-FACTORIAL HepG2 Assay for GAL4 (Internal Marker) (AID 2282976; active = hit-call score of the fitted dose curve at least 0.9, where 1 is the maximum). As to conditions: HepG2 Attagene TRANS GAL4 internal marker reporter. In outline:
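Liver HepG2 line bearing multiplexed GAL4-UAS reporter constructs; 24 h chemical treatment. Transcripts were quantified as fluorescent fragments on capillary electrophoresis after RT-PCR and HpaI cut, with activity fitted upward from DMSO.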

Test [18] has as its target Estrogen-related receptor gamma (Homo sapiens) (UniProt P62508). The test is described as follows: ATG_ERRg_TRANS: Attagene TRANS-FACTORIAL HepG2 Assay for human Estrogen-Related Receptor gamma (ERRg) (AID 2282977; active = hit-call score of the fitted dose curve at least 0.9, where 1 is the maximum;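 also: hits increase reporter signal over DMSO so potencies reflect activators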). As to conditions: HepG2 Attagene TRANS reporter, ERRg transactivation. In outline:
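Exogenous NR-Gal4 chimera activity measured as reporter transcript induction after 24 h in transiently transfected HepG2 cells. RNA reverse-transcribed, PCR-amplified, 6-FAM-labelled and resolved by capillary electrophoresis; increase over DMSO baseline.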

Test [19] concerns the target Nuclear receptor subfamily 1 group I member 3 (Homo sapiens) (UniProt Q14994). The test is described as follows: ATG_CAR_TRANS: Attagene TRANS-FACTORIAL HepG2 Assay for human Constitutive Androstane Receptor (CAR) (AID 2282969; active = hit-call score of the fitted dose curve at least 0.9, where 1 is the maximum;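 also: activators raise reporter mRNA above DMSO so AC50 marks induction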). The settings on record: HepG2 Attagene TRANS-FACTORIAL CAR reporter. Summed up: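 Steps: transient transfection of HepG2 with multiple GAL4-UAS reporter units; 24 h compound incubation; RNA isolation, RT-PCR, 6-FAM primer extension, HpaI digest; capillary electrophoresis. Gain-of-signal relative to DMSO negative control.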

Each structure is given as a SMILES string. Inconclusive results are not listed. Activity calls are given as the source filed them. The calls were made as follows, unless noted: active = hit-call score of the fitted dose curve at least 0.9, where 1 is the maximum; inactive = score below 0.9.

As usually defined, the AC50 is the concentration at which the activity in the assay is half-maximal.

Sequence of Signal transducer and activator of transcription 3 (Homo sapiens) (P40763 whole entry, looked up): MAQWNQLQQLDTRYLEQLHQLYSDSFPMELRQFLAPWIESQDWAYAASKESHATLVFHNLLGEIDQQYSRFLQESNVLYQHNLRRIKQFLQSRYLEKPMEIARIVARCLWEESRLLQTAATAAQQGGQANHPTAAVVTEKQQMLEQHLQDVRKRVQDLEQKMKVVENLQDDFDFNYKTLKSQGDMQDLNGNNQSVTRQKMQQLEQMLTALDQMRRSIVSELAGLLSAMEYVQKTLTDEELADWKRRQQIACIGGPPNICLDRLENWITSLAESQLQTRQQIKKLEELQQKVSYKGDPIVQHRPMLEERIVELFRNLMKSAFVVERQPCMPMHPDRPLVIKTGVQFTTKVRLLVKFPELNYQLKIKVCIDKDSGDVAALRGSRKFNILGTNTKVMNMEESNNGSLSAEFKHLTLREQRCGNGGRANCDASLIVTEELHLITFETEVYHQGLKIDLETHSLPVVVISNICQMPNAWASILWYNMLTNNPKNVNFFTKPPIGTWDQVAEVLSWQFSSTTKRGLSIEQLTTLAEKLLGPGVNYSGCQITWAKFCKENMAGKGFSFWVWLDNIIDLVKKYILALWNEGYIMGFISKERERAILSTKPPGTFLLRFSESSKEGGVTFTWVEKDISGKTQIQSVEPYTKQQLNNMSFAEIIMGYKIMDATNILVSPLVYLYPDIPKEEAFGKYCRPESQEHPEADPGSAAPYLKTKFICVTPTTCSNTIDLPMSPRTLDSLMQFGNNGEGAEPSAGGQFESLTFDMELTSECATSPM
Sequence of Transcription factor Sp1 (Homo sapiens) (P08047 whole entry, looked up): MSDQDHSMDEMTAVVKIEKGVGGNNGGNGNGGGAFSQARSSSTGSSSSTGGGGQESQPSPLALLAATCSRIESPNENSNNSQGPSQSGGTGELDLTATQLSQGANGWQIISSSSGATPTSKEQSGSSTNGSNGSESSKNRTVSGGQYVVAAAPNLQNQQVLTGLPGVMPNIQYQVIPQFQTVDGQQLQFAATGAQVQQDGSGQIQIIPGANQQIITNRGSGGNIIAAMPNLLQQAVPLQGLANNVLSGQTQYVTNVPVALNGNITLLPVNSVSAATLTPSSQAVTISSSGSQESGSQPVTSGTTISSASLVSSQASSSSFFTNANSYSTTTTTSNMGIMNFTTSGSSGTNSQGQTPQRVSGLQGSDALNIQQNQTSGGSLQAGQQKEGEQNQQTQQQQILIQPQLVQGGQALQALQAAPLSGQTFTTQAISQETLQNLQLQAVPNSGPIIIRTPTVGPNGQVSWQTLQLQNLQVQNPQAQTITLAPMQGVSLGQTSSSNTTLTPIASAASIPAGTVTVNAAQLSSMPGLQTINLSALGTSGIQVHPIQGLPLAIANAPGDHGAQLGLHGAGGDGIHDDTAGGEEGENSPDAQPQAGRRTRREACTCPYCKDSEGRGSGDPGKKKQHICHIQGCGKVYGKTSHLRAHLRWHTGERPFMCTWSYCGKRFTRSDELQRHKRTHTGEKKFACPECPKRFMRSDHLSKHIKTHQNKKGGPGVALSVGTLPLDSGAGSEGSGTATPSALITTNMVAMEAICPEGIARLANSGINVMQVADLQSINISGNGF
Sequence of X-box-binding protein 1 (Homo sapiens) (P17861 whole entry, looked up): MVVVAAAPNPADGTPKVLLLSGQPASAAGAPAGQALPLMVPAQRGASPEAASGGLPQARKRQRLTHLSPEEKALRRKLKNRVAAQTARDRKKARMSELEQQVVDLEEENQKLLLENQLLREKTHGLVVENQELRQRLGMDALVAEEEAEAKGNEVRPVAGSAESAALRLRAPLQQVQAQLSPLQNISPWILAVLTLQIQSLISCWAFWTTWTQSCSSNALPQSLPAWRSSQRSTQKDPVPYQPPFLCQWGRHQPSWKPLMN
Sequence of Estrogen receptor (Homo sapiens) (P03372 whole entry, looked up, the tested form may be a part): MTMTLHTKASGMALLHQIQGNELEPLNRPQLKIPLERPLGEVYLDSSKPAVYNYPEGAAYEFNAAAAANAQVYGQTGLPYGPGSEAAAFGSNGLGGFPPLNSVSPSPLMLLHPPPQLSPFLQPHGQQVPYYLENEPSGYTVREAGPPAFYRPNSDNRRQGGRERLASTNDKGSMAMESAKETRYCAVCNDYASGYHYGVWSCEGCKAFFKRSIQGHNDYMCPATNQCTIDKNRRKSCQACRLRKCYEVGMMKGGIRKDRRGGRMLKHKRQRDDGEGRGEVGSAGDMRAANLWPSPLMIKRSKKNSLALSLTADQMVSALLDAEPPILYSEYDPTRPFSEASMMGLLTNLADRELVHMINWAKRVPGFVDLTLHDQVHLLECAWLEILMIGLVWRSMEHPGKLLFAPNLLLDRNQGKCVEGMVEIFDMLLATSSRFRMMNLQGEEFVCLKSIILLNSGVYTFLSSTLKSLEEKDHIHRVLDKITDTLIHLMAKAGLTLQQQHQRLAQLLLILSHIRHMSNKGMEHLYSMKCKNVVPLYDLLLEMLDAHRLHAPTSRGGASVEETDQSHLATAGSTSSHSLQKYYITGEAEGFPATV
Sequence of Paired box protein Pax-6 (Homo sapiens) (P26367 whole entry, looked up): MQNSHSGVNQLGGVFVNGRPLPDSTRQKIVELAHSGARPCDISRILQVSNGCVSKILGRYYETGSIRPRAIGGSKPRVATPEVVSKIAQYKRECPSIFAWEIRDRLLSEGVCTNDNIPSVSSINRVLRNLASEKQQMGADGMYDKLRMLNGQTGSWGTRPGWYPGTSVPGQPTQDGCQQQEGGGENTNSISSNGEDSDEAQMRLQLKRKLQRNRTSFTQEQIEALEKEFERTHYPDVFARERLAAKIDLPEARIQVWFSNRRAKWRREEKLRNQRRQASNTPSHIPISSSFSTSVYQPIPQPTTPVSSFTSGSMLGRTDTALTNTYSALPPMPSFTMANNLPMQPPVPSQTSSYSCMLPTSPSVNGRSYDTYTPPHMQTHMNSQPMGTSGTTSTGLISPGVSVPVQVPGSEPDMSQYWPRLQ
Sequence of Nuclear receptor subfamily 1 group I member 3 (Homo sapiens) (Q14994 whole entry, looked up, the tested form may be a part): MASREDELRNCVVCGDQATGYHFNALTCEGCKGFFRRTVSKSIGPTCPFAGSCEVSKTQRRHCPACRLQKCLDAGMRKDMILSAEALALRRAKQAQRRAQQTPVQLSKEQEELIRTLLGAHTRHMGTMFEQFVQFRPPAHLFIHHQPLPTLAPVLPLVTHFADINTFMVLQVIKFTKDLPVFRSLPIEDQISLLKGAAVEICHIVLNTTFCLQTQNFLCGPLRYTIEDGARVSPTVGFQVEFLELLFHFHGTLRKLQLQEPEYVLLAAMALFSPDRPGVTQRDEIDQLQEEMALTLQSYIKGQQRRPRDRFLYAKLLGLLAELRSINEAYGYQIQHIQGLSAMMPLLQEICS
Sequence of Estrogen-related receptor gamma (Homo sapiens) (P62508 whole entry, looked up, the tested form may be a part): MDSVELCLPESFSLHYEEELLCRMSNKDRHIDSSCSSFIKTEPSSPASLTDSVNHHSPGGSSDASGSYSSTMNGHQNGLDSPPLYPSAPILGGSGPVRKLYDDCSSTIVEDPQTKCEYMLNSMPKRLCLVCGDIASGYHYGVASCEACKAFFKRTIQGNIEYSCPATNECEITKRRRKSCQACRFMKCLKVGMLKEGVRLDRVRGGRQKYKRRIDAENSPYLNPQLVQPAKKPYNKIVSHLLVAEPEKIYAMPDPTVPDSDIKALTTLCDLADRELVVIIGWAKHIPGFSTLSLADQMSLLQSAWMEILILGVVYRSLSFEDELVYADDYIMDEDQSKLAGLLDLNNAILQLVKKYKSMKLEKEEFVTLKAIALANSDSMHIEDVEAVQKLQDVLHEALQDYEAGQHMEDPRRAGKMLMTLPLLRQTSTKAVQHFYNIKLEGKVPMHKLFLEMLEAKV

For `CC(C)CCCC(C)CC=O` (stereo not drawn), the outcome in test [1], in [3], in test [4], in test [5], in test [6] and in test [7] was inactive. In addition, the call in test [8], in [9], in [10], in [11], in test [12] and in test [13] was inactive. For the same compound, the result in test [14] and in test [15] was inactive. The AC50 in test [2] is 65.1 µM (active).

`Cc1ccc(C2OC[C@@H]3OC(c4ccc(C)cc4)O[C@H]([C@H](O)CO)[C@@H]3O2)cc1` (stereo partly drawn): the outcome in [1], in [3], in test [4], in test [5], in [6] and in [7] was inactive. The compound was called inactive in test [8], in test [9], in test [10], in test [11], in test [12] and in [16]. In addition, the call in [14] and in [17] was inactive. Besides, the concentration at half-maximal activity (AC50) in [2] was 12.9 µM (active).

On to `N[C@H]1C(O)O[C@H](CO)[C@H](O)[C@@H]1O` (stereo partly drawn), for which the call in test [1], in test [2], in [3], in [4], in test [5] and in [6] was inactive. The compound was classed as inactive in test [7], in [8], in test [9], in test [10], in test [11] and in [12]. The outcome in test [13], in [14], in test [15], in test [17] and in [18] was inactive.

As to `C=CCCCCCCCCC(=O)OCCCC`, the compound was classed as inactive in [1], in test [3], in test [4], in [5], in [6] and in test [7]. In addition, the compound was classed as inactive in [8], in test [9], in [10], in [11], in test [12] and in [19]. Also, the call in [13], in test [14] and in test [15] was inactive. For the same compound, the AC50 in test [2] is 42.1 µM (active).

These data come from PubChem BioAssay (EPA / NIEHS).
